Results from PubChem BioAssay (Tox21).
Records with an inconclusive call do not appear. Entries that show only a call come without a potency. A number with no mark means an inactive call. The source made the active and inactive calls. Unless noted, calls follow the shape of the dose curve; as a rule, active = well fitted curve in the direction sought with a large enough effect in the repeat runs; inconclusive = weak or mixed curves; inactive = no such curve, though single readings can be large; an effect the other way counts as inactive or inconclusive.

Assays:
[1] = qHTS assay to identify aromatase inhibitors - cell viability counter screen (AID 743084);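 also: cells stimulated with testosterone during compound exposure; nearly all actives have a fitted effect of over 55% in size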
[2] = target: Aryl hydrocarbon receptor (Homo sapiens) (UniProt P35869); assay: qHTS assay to identify small molecule that activate the aryl hydrocarbon receptor (AhR) signaling pathway (AID 743085); also: nearly all actives have a fitted effect of over 15% in size; also: potency is read from the fitted curve at half-maximal effect;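 as to activation: HG2L7.5c1 human HepG2 liver cells with stably integrated DRE-driven firefly reporter; series mostly up to about 70 µM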
How it was run: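 Luminescence (ONE-Glo) from a dioxin-responsive-element luciferase reporter in HG2L7.5c1 HepG2 cells after 24 hr compound exposure at 37C; viability measured by CellTiter-Fluor fluorescence beforehand.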

[3] = qHTS assay to identify small molecule that activate the aryl hydrocarbon receptor (AhR) signaling pathway - cell viability counter screen (AID 743086);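 also: HepG2 liver cells carrying the AhR DRE luciferase reporter; series mostly up to about 70 µM; nearly all actives have a fitted effect of over 45% in size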
How it was run: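 HepG2-AhR-luc (HG2L7.5c1) cells, 4000/well, were preincubated 5 h at 37C, exposed to compound in qHTS format for 24 hr at 37C, then given CellTiter-Fluor for 30 min; viability was read as fluorescence in the reporter wells.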

[4] = target: Peroxisome proliferator-activated receptor gamma (Homo sapiens) (UniProt P37231); assay: qHTS assay to identify small molecule agonists of the peroxisome proliferator-activated receptor gamma (PPARg) signaling pathway (AID 743094; active = well fitted activation curve with a large enough effect in the signal ratio in the repeat runs, not every such curve was filed as active; the % refers to the signal ratio)
How it was run: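 Reporter activation was scored by fluorescence of cleaved LiveBLAzer B/G substrate (1 h, room temperature) in PPARg-bla HEK293H cells previously treated 17 h at 37C with DMSO-dissolved compounds.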

[5] = target: Peroxisome proliferator-activated receptor gamma (Homo sapiens) (UniProt P37231); assay: qHTS assay to identify small molecule antagonists of the peroxisome proliferator-activated receptor gamma (PPARg) signaling pathway (AID 743191; calls by dose curve; also: series mostly up to about 63 µM; nearly all actives have a fitted effect of over 30% in size)
How it was run: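 GeneBLAzer PPARg UAS-bla HEK293H cells carrying a UAS-driven beta-lactamase reporter were plated at 3000 cells/well, preincubated 5 h at 37C, then given compound for 17 h at 37C; LiveBLAzer B/G FRET substrate was read after 1 h at room temperature.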

[6] = qHTS assay to identify small molecule antagonists of the peroxisome proliferator-activated receptor gamma (PPARg) signaling pathway - cell viability counter screen (AID 743194); also: nearly all actives have a fitted effect of over 55% in size
How it was run: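 PPARg-UAS-bla HEK293H cells were plated, rested 5 h at 37 C, then treated with compounds plus rosiglitazone (50 nM final) for 17 h at 37 C; viability was then read by CellTiter-Glo luminescence after 30 min at room temperature.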

[7] = qHTS assay for small molecule agonists of the antioxidant response element (ARE) signaling pathway (AID 743202; active = well fitted activation curve with a large enough effect in the signal ratio in the repeat runs, not every such curve was filed as active; the % refers to the signal ratio; also: potency is read from the fitted curve at half-maximal effect)
How it was run: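 Following a 16 h, 37 C exposure of reporter HepG2 cells (ARE-driven beta-lactamase, 2,000 cells/well) to compounds, FRET substrate was applied for 2 h at room temperature and fluorescence intensity recorded.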

[8] = qHTS assay for small molecule agonists of the antioxidant response element (ARE) signaling pathway - cell viability counter screen (AID 743203; calls by dose curve; also: nearly all actives have a fitted effect of over 55% in size)
How it was run: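 Viability counter screen: stably transfected ARE-bla HepG2 line, 16 hrs compound exposure at 37C/5% CO2, ATP-based CellTiter-Glo luminescence measured in the reporter wells.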

[9] = qHTS assay for small molecule activators of the heat shock response signaling pathway - cell viability counter screen (AID 743209); also: nearly all actives have a fitted effect of over 50% in size
How it was run: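 Viability of HSE-bla HeLa cells is measured with CellTiter-Glo in the wells already used for the reporter read. Compound exposure lasts 5 h at 37 C, and luminescence is read after 30 min at room temperature.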

[10] = qHTS assay for small molecule activators of the heat shock response signaling pathway (AID 743210; active = well fitted activation curve with a large enough effect in the signal ratio in the repeat runs, with a control signal flat, not every such curve was filed as active; the % refers to the signal ratio; also: series mostly up to about 63 µM)
How it was run: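 Heat shock element–beta-lactamase HeLa reporter cells; qHTS with compounds for 5 h at 37 C; detection by FRET substrate fluorescence after 2.5 h at RT.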

[11] = qHTS assay to identify small molecule antagonists of the peroxisome proliferator-activated receptor delta (PPARd) signaling pathway - cell viability counter screen (AID 743213); also: nearly all actives have a fitted effect of over 50% in size
How it was run: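 PPARd-bla HEK293H cells were treated with compounds plus agonist L165041 (300 nM final) for 17 h at 37 C. Viability was then read in the same wells by CellTiter-Glo luminescence after 30 min at room temperature.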

[12] = target: Bile acid receptor (Homo sapiens) (UniProt Q96RI1); assay: qHTS assay to identify small molecule antagonists of the farnesoid-X-receptor (FXR) signaling pathway (AID 743217; active = well fitted inhibition curve with a large enough effect in the signal ratio in the repeat runs, not every such curve was filed as active; the % refers to the signal ratio)
How it was run: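 Screen of the Tox21 10K library in quantitative HTS format using FXR-UAS-bla HEK 293T reporter cells. Agonist chenodeoxycholic acid, 50 uM final, added with compounds; 16 h incubation at 37 °C; beta-lactamase FRET fluorescence measured.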

[13] = qHTS assay to identify small molecule agonists of the farnesoid-X-receptor (FXR) signaling pathway - cell viability counter screen (AID 743218); also: nearly all actives have a fitted effect of over 45% in size
How it was run: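 Viability of FXR-bla HEK 293T cells is measured by ATP-based CellTiter-Glo luminescence following 16 h compound treatment at 37 C and a prior 2 h room-temperature beta-lactamase substrate step.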

[14] = target: Bile acid receptor (Homo sapiens) (UniProt Q96RI1); assay: qHTS assay to identify small molecule agonists of the farnesoid-X-receptor (FXR) signaling pathway (AID 743220; active = well fitted activation curve with a large enough effect in the signal ratio in the repeat runs, not every such curve was filed as active; the % refers to the signal ratio)
How it was run: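 FXR-UAS-bla HEK 293T cells carrying a UAS-driven beta-lactamase reporter were plated for 5 h at 37C/5% CO2, then exposed to DMSO-dissolved Tox21 10K compounds for 16 h at 37C. A LiveBLAzer B/G FRET substrate was loaded for 2 h at room temperature before fluorescence reading.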

[15] = qHTS assay to identify small molecule antagonists of the farnesoid-X-receptor (FXR) signaling pathway - cell viability counter screen (AID 743221; active = well fitted cell-killing curve with a large enough effect in the repeat runs, not every such curve was filed as active; also: nearly all actives have a fitted effect of over 50% in size)
How it was run: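 Cytotoxicity counter screen run in the FXR-bla reporter wells: HEK 293T cells exposed to compound with 50 uM (final) chenodeoxycholic acid for 16 h, 37 C, then viability measured by CellTiter-Glo luminescence after 30 min, room temperature.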

[16] = target: Vitamin D3 receptor (Homo sapiens) (UniProt P11473); assay: qHTS assay to identify small molecule agonists of the vitamin D receptor (VDR) signaling pathway (AID 743222; calls by dose curve)
How it was run: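 Fluorescence from cleaved LiveBLAzer B/G FRET substrate served as readout. VDR-bla cells had been treated 16 h at 37C with test compounds in DMSO, following a 4 h settling period, and substrate was loaded for 2 h at RT.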

[17] = target: Vitamin D3 receptor (Homo sapiens) (UniProt P11473); assay: qHTS assay to identify small molecule antagonists of the vitamin D receptor (VDR) signaling pathway (AID 743223; active = well fitted inhibition curve with a large enough effect in the signal ratio in the repeat runs, not every such curve was filed as active; the % refers to the signal ratio)
How it was run: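 Antagonist mode: compound added to VDR-bla cells alongside agonist 1alpha,25-dihydroxyvitamin D3 (3 nM final), incubation 16 h at 37C. Read-out is LiveBLAzer FRET fluorescence, 2 h at room temperature.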

[18] = qHTS assay to identify small molecule agonists of the peroxisome proliferator-activated receptor delta (PPARd) signaling pathway - cell viability counter screen (AID 743211); also: nearly all actives have a fitted effect of over 55% in size
How it was run: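 Viability was measured as CellTiter-Glo luminescence (30 min, room temperature) in the same wells as the beta-lactamase readout. GeneBLAzer PPARd UAS-bla HEK293H cells received compound after 5 h plating and were incubated 17 h at 37 C.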

[19] = target: Peroxisome proliferator-activated receptor delta (Homo sapiens) (UniProt Q03181); assay: qHTS assay to identify small molecule agonists of the peroxisome proliferator-activated receptor delta (PPARd) signaling pathway (AID 743212; calls by dose curve)
How it was run: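 Beta-lactamase reporter read by fluorescence (LiveBLAzer B/G FRET, 2 h, room temperature). Test agents, in DMSO, incubated at 37 C with PPARd-bla HEK293H cells.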

[20] = target: Peroxisome proliferator-activated receptor delta (Homo sapiens) (UniProt Q03181); assay: qHTS assay to identify small molecule antagonists of the peroxisome proliferator-activated receptor delta (PPARd) signaling pathway (AID 743215; active = well fitted inhibition curve with a large enough effect in the signal ratio in the repeat runs, not every such curve was filed as active; the % refers to the signal ratio;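 also: cells stimulated with agonist L165041 at 300 nM final during compound exposure; series mostly up to about 62 µM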)
How it was run: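 Plated HEK293H PPARd-bla cells rested 5 h at 37 C and 5% CO2. Compound, then agonist L165041 at 300 nM final, was added; 17 h at 37 C followed. Substrate loading, 2 h room temperature, fluorescence measured.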

Chain of Vitamin D3 receptor (Homo sapiens) (P11473 whole entry, looked up): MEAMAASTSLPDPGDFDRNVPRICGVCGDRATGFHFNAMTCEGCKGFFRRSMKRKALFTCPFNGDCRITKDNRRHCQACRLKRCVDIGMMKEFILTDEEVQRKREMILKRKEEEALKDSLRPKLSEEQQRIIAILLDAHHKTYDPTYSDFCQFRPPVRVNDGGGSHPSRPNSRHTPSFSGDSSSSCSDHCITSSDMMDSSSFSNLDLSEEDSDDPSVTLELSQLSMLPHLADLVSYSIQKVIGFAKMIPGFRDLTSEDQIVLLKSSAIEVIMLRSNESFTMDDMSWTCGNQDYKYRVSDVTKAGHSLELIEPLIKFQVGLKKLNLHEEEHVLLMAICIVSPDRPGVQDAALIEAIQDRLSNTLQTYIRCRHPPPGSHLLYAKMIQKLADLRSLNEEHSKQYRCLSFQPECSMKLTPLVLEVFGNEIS
Chain of Peroxisome proliferator-activated receptor delta (Homo sapiens) (Q03181 whole entry, looked up): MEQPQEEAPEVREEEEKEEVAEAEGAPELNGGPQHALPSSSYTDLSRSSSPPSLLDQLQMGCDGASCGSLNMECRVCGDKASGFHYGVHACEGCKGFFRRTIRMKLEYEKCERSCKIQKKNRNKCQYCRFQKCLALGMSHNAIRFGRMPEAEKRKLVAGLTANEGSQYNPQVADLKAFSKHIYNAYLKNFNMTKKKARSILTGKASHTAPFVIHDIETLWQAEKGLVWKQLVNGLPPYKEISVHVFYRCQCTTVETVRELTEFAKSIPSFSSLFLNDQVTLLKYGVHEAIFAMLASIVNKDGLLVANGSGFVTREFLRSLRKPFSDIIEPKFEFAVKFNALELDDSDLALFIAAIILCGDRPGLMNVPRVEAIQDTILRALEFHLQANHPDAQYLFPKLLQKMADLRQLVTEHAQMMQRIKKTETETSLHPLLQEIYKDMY
Chain of Bile acid receptor (Homo sapiens) (Q96RI1 whole entry, looked up): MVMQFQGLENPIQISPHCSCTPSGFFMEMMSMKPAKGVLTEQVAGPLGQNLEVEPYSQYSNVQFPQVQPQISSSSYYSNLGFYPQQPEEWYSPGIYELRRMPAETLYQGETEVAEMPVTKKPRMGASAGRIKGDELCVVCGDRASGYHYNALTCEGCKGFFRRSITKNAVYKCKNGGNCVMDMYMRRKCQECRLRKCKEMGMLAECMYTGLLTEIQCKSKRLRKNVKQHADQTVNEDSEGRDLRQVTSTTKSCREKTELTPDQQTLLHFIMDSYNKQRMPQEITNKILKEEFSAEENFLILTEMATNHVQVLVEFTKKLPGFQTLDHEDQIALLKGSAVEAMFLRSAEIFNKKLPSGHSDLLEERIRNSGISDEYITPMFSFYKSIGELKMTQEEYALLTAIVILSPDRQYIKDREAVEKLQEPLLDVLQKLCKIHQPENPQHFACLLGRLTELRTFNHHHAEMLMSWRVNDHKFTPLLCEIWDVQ
Chain of Aryl hydrocarbon receptor (Homo sapiens) (P35869 whole entry, looked up): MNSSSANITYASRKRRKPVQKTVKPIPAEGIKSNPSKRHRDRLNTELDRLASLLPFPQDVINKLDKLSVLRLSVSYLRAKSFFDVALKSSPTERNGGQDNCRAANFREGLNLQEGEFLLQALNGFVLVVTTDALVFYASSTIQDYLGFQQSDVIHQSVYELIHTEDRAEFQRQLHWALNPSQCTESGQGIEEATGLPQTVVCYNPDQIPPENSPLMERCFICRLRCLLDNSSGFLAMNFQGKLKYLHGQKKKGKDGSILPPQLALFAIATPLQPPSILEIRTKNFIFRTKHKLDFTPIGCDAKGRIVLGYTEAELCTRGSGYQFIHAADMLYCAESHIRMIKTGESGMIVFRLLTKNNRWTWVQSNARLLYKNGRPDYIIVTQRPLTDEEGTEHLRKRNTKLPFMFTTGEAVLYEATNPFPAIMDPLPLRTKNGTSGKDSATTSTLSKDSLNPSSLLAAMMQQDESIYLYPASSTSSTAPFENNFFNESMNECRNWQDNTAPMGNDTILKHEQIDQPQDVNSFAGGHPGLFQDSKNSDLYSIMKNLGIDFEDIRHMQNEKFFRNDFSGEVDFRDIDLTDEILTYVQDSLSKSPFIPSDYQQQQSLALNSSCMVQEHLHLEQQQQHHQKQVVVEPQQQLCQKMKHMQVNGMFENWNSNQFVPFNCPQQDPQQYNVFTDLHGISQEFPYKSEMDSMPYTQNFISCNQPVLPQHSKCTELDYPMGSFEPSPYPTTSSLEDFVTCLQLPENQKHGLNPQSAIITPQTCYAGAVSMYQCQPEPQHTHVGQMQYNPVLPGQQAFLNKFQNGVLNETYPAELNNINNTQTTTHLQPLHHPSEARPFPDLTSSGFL
Chain of Peroxisome proliferator-activated receptor gamma (Homo sapiens) (P37231 whole entry, looked up): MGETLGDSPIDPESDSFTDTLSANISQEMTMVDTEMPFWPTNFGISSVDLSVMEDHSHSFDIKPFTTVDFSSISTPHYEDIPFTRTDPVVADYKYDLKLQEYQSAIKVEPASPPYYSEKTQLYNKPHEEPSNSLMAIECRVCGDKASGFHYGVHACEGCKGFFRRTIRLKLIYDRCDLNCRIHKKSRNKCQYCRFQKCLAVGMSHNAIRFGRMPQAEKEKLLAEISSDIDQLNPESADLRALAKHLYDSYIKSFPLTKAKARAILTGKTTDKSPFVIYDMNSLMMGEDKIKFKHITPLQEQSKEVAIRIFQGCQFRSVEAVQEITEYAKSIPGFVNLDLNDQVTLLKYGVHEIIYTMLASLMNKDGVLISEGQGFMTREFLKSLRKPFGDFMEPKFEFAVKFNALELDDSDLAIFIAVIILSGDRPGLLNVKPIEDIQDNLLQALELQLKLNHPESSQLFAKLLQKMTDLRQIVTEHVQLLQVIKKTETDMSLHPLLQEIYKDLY

Row | Compound | Potency [1] | Potency [2] | Potency [3] | Potency [4] | Potency [5] | Potency [6] | Potency [7] | Potency [8] | Potency [9] | Potency [10] | Potency [11] | Potency [12] | Potency [13] | Potency [14] | Potency [15] | Potency [16] | outcome [17] | Potency [18] | Potency [19] | Potency [20]
1 | O=C(O)CC(=O)C(=O)O | inactive | inactive | inactive | inactive | inactive | inactive | inactive | inactive | inactive | inactive | inactive | inactive | inactive | inactive | inactive | inactive | inactive | – | – | –
2 | O=C1C(O)=C(O)C(=O)C(O)=C1O | inactive | inactive | inactive | inactive | inactive | inactive | inactive | inactive | inactive | inactive | inactive | inactive | inactive | inactive | inactive | – | – | inactive | inactive | inactive
3 | CC(C)(COC(=O)c1ccccc1)COC(=O)c1ccccc1 | inactive | inactive | inactive | inactive | inactive | inactive | inactive | inactive | inactive | inactive | inactive | – | inactive | – | inactive | – | – | inactive | inactive | inactive
4 | CC1OC(=O)C(C)OC1=O (stereo not given) | inactive | inactive | inactive | inactive | inactive | inactive | inactive | inactive | inactive | inactive | inactive | inactive | inactive | inactive | inactive | inactive | inactive | inactive | inactive | inactive
5 | CCOc1ccc(N)c([N+](=O)[O-])c1 | inactive | inactive | inactive | inactive | inactive | inactive | – | inactive | inactive | inactive | inactive | – | inactive | – | inactive | – | – | – | inactive | –
6 | C[N+]1(CC2COC(c3ccccc3)(C3CCCCC3)O2)CCCCC1 (stereo not given) | inactive | inactive | inactive | inactive | inactive | inactive | – | inactive | inactive | inactive | inactive | – | inactive | – | inactive | – | – | – | – | –
7 | c1ccc(CNCCNCc2ccccc2)cc1 | inactive | inactive | inactive | inactive | – | inactive | inactive | inactive | inactive | inactive | inactive | – | inactive | – | inactive | – | inactive | inactive | inactive | –
8 | C[C@@H](c1ncncc1F)C(O)(Cn1cncn1)c1ccc(F)cc1F (stereo not given in full) | inactive | inactive | inactive | inactive | – | inactive | inactive | inactive | inactive | inactive | inactive | inactive | inactive | – | inactive | – | – | inactive | inactive | –
9 | O=C(Nc1ccccc1)c1ccccc1O | inactive | 21.7 µM (active) | inactive | inactive | – | inactive | 24.3 µM (active) | inactive | inactive | inactive | inactive | – | inactive | – | inactive | – | – | – | inactive | –
10 | O=C1CCC(=O)O1 | inactive | inactive | inactive | inactive | inactive | inactive | – | inactive | inactive | inactive | – | inactive | inactive | inactive | inactive | inactive | – | inactive | inactive | inactive
11 | NCC(=O)CCC(=O)O | inactive | inactive | inactive | inactive | inactive | inactive | – | inactive | inactive | inactive | inactive | inactive | inactive | inactive | inactive | inactive | inactive | inactive | – | –
12 | CC(=O)NO | inactive | inactive | inactive | inactive | inactive | inactive | – | inactive | inactive | inactive | inactive | – | inactive | – | inactive | inactive | inactive | inactive | – | –
13 | CCCCNc1ccc(C(=O)OCCOCCOCCOCCOCCOCCOCCOCCOCCOC)cc1 | inactive | inactive | inactive | inactive | inactive | inactive | – | inactive | inactive | inactive | inactive | inactive | inactive | inactive | inactive | inactive | inactive | – | inactive | –
14 | CN(C)c1ccc(CCO)cc1 | inactive | inactive | inactive | inactive | inactive | inactive | – | inactive | inactive | inactive | inactive | – | inactive | – | inactive | inactive | – | inactive | inactive | –
15 | Cc1cc(C(=O)O)ccc1[N+](=O)[O-] | inactive | inactive | inactive | inactive | inactive | inactive | – | inactive | inactive | inactive | – | – | inactive | – | – | inactive | – | inactive | inactive | inactive
16 | CCCCCCCCCCO[C@@H]1O[C@H](CO)[C@@H](O)[C@H](O)[C@H]1O | inactive | inactive | inactive | inactive | inactive | inactive | – | inactive | inactive | inactive | – | – | inactive | – | inactive | inactive | inactive | inactive | inactive | inactive
